Test [1] can be described thus: inhibitors of TNFa-induced NFkB p65 translocation, primary screen, imaging, HUVEC, MLSMR starter and 10KST1 sets (AID 438;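 active = inhibition above 20% together with a positive visual image hit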;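 also: compound added about 3h40 before a 20 min TNFalpha stimulation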;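 as to inhibition: signal is the nuclear over cytoplasmic p65 intensity ratio per well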). The note with it: HUVEC TNFa-induced p65 nuclear translocation; cell count: measured here: nuclei count (cytotoxicity indicator), at 2.08 µM; inhibition: at 2 µM, stronger effect = higher value, 0% TNFa-plus-vehicle, 100% no-TNFa wells.
Test [2] in a line: inhibitors of mutant huntingtin aggregation, primary screen, imaging, exon1htt(103Q)mCFP cells, high-content imaging (AID 483;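 active = visual image review flags a hit and inhibition of aggregation exceeds 20%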;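 also: compound exposure lasted 3 days before fixation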;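 as to nuclei count: percent of the per-plate median nuclei count of sample wells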). The note with it: exon1htt(103Q)mCFP cell line, aggregate imaging, at 2 µM; inhibition of aggregation: stronger effect = higher value; nuclei count: measured here: cell count, toxicity.
Test [3] can be described thus: inhibitors of E-selectin induction by TNFa, primary screen, imaging, HUVEC, immunofluorescence, MLSMR starter and 10KST1 sets (AID 487).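 As to inhibition: signal is fraction of cell area covered by stained E-selectin grains.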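 As to nuclei count: 100% = median nuclei count of all wells on the same plate.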 As to conditions: HUVEC TNFalpha-induced E-selectin immunofluorescence imaging, at 2 µM; inhibition: stronger effect = higher value; nuclei count: measured here: cell number, toxicity.
The target in test [4] is Voltage-gated potassium channel subunit beta-2 (Rattus norvegicus) (UniProt P62483). Kind of test: KvBeta enzyme negative modulators, primary screen, biochemical, NADPH fluorescence (AID 622;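 active = fluorescence slope higher than the sample average by over 3 SD, cut at about -0.22 in these data, passing the limit was not always enough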;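 also: slope of raw intensity against log time taken from 70 to 1610 s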). The note with it: recombinant KvBeta, 4-cyanobenzaldehyde reduction, at 10 µM, stronger effect = higher value.
Test [5] has the same target. Kind of test: KvBeta positive modulators, primary screen, biochemical, NADPH fluorescence (AID 623;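 active = NADPH fluorescence slope more negative than the mean of all samples by about 3 SD, 99.7% confidence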;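 also: fluorescence intensity change per second fitted from 20 to 320 s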). As to conditions: Recombinant KvBeta, NADPH fluorescence decrease slope, 10 min; at 10 µM; stronger effect = lower value.
Test [6] addresses Alpha-2C adrenergic receptor (Homo sapiens) (UniProt P18825). In words: modulators of alpha2C/GIRK thallium flux, primary screen, cell-based, HEK293 alpha2C/GIRK1/2 (AID 624;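 active = fluorescence slope after compound addition differing from the mean of all screened samples at 99.7% confidence, in either direction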;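 also: slope of fluorescence ratio to pre-addition baseline per second over 15 to 24 s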). As to conditions: thallium flux BTC fluorescence, at 10 µM, actives lie on both sides.
Test [7] in a line: inhibitors of Sendai virus-induced IRF3 signaling, primary screen, TLR/RLR signaling modifier project, cell-based, Sendai virus stimulus, luciferase, 10K MLSCN set (AID 602276;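 active = inhibition at or above 50% at 10 µM; inactive = inhibition below 50%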;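 also: firefly luciferase from ISG56 promoter only with Renilla not read in this screen; 0% = Sendai virus plus DMSO and 100% = medium plus DMSO without virus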). As to conditions: HEK293 RL24 IRF3 luciferase reporter, at 10 µM, stronger effect = higher value. On the technique in general: A reporter such as luciferase makes a cellular process visible.
Test [8] in a line: inhibitors of poly I:C-induced TLR3 signaling, primary screen, cell-based, poly I:C stimulus, luciferase, 10K MLSCN set (AID 602277;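 active = inhibition of the reporter signal at or above 50%; inactive = inhibition below 50%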). As to conditions: HEK293-TLR3 RL24 IRF3 luciferase reporter, at 10 µM, stronger effect = higher value.

Molecules are shown by their SMILES. Calls of active or inactive are those of the source.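 The calls were made as follows, unless noted: active = visually confirmed hit in the image check and inhibition above 20%; inconclusive = visually confirmed hit but inhibition not above 20%; inactive = no visual hit in the image check.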

Chain of Voltage-gated potassium channel subunit beta-2 (Rattus norvegicus) (P62483 whole entry, looked up): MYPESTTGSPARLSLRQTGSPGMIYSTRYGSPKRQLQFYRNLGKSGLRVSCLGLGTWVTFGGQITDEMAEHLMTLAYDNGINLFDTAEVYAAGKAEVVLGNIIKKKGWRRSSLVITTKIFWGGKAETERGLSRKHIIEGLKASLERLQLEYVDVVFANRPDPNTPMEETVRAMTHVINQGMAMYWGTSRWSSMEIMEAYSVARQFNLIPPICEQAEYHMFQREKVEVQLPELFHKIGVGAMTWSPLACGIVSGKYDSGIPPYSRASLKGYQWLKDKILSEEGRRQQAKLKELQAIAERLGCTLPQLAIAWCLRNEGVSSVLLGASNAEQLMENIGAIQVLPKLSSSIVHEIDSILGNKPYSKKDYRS
Chain of Alpha-2C adrenergic receptor (Homo sapiens) (P18825 whole entry, looked up): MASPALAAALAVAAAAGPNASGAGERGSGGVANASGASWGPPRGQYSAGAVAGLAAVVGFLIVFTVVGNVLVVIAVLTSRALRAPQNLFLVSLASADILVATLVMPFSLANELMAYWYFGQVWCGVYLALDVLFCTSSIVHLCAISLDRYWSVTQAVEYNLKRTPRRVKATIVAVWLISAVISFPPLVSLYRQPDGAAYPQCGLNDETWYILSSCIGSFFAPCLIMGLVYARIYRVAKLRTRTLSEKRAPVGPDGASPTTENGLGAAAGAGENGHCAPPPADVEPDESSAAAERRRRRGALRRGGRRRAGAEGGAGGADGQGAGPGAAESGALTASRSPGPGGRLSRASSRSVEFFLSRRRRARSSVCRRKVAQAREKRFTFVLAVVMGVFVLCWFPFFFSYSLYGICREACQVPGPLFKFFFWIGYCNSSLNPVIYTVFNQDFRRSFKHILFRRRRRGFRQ

Usually inhibition stands for the drop in the measured response relative to a control, in per cent. With `COc1ccc(S(=O)(=O)NCc2ccc(C(=O)O)cc2)cc1`, the cell count in test [1] worked out at 375. The inhibition is 2.2% (inactive) in test [1], -91.6% (inactive) in test [3], 9.81% (inactive) in test [7] and 17.1% (inactive) in test [8]. Moreover, the inhibition of aggregation in test [2] is -11.9% (inactive). Further, the nuclei count in test [2] is 55.2%; in test [3] it was 93.9%. Besides, the fluorescence slope in test [4] is -0.624 (inactive). Further, the NADPH fluorescence slope in test [5] is -2.6e-05 (inactive). In addition, in test [6], the slope was 0.0062 (inactive).
For the compound `CCc1ccc(C2CC(c3cccc(OC)c3)n3nc(N)nc3N2)cc1` (centres undefined), the cell count in test [1] was 528. Also, the inhibition was 7.5% (inactive) in test [1], -40.1% (inactive) in test [3], 11.5% (inactive) in test [7] and 25.7% (inactive) in test [8]. Also, the inhibition of aggregation in test [2] is 3.7% (inactive). For the same compound, the nuclei count in test [2] stood at 111%; in test [3] it was 104%. Moreover, the fluorescence slope in test [4] was -0.599 (inactive). Further, in test [5], the NADPH fluorescence slope was -4e-05 (inactive). Besides, the slope in test [6] was 0.00641 (inactive).
As for `COc1ccccc1C(=O)Nc1nc2ccc(S(C)(=O)=O)cc2s1`, in test [1], the cell count was 417. Further, the inhibition is -6.5% (inactive) in test [1], -32.3% (inactive) in test [3], -2.51% (inactive) in test [7] and -33.9% (inactive) in test [8]. Also, the inhibition of aggregation in test [2] is -0.8% (inactive). Moreover, the nuclei count in test [2] amounted to 115%; in test [3], 132%. Moreover, in test [4], the fluorescence slope was -0.241 (inactive). For the same compound, the NADPH fluorescence slope in test [5] was -6.6e-06 (inactive). The slope in test [6] is 0.00752 (inactive).
Take `CC(C)NC(=O)Nc1cccs1`: the cell count in test [1] is 708. For the same compound, the inhibition is 3% (inactive) in test [1], -84.5% (inactive) in test [3], 11.4% (inactive) in test [7] and 4.68% (inactive) in test [8]. For the same compound, the inhibition of aggregation in test [2] is 21.6% (inactive). In addition, the nuclei count in test [2] is 104%; in test [3], 105%. In addition, in test [4], the fluorescence slope is -0.507 (inactive). Also, in test [5], the NADPH fluorescence slope was -5.6e-05 (inactive). In test [6], the slope is 0.00565 (inactive).
On to `COc1ccc2cc(CN(CCO)C(=O)c3ccc(Br)cc3)c(=O)[nH]c2c1`, for which, in test [1], the cell count was 333. Also, the inhibition in test [1] is 5.3% (inactive); in test [3], -33% (inactive); in test [7] it was 11.6% (inactive); in test [8] it was 0.693% (inactive). Also, the inhibition of aggregation in test [2] was -21.4% (inactive). The nuclei count is 119% in test [2] and 118% in test [3]. In addition, the fluorescence slope in test [4] is -0.613 (inactive). In addition, in test [5], the NADPH fluorescence slope is -4.6e-05 (inactive). The slope in test [6] was 0.00437 (inactive).
As for `CC(C)(C)c1cc(NS(=O)(=O)c2ccc3c(c2)OCCO3)on1`, the cell count in test [1] was 574. The inhibition in test [1] was -2.4% (inactive); in test [3], -81.6% (inactive); in test [7], 11.1% (inactive); in test [8], 20.1% (inactive). Moreover, the inhibition of aggregation in test [2] is 5.3% (inactive). The nuclei count came out at 104% in test [2] and 167% in test [3]. In test [4], the fluorescence slope was -0.586 (inactive). In test [5], the NADPH fluorescence slope was -2.5e-06 (inactive). Besides, in test [6], the slope was 0.0066 (inactive).
With `O=C(NCCc1ccccc1)C1CCCN(S(=O)(=O)c2cccs2)C1` (centres undefined), the cell count in test [1] was 901. The inhibition is 6.9% (inactive) in test [1], -27.2% (inactive) in test [3], 10.2% (inactive) in test [7] and 23.9% (inactive) in test [8]. The inhibition of aggregation in test [2] was -17.3% (inactive). Moreover, the nuclei count worked out at 111% in test [2] and 115% in test [3]. Also, in test [4], the fluorescence slope is -0.571 (inactive). The NADPH fluorescence slope in test [5] is -2.3e-05 (inactive). Further, the slope in test [6] is 0.00585 (inactive).
In the case of `Cc1cc2c(=O)n(Cc3ccco3)c(SCC(=O)NCc3ccco3)nc2s1`, in test [1], the cell count amounted to 502. Moreover, the inhibition in test [1] was 3.1% (inactive); in test [3], -50% (inactive); in test [7], 14.9% (inactive); in test [8], 17.7% (inactive). In addition, the inhibition of aggregation in test [2] was 3.2% (inactive). The results for the nuclei count in test [2] and in test [3] were 84% and 82.5%, respectively. The fluorescence slope in test [4] is -0.393 (inactive). Besides, the NADPH fluorescence slope in test [5] is 1.9e-05 (inactive). Also, the slope in test [6] is 0.00738 (inactive).
As for `COc1ccc(C2C(C(C)=O)=C(C)N=c3s/c(=C/c4ccc5c(c4)OCO5)c(=O)n32)cc1` (centres undefined), the cell count in test [1] was 437. Besides, the inhibition in test [1] was -7.3% (inactive); in test [3], -0.5% (inactive); in test [7] it was 10.2% (inactive); in test [8], 23.9% (inactive). In addition, the inhibition of aggregation in test [2] is -44.9% (inactive). Also, the nuclei count in test [2] and in test [3] was 116% each time. Moreover, in test [4], the fluorescence slope is -0.528 (inactive). Also, the NADPH fluorescence slope in test [5] is -5.5e-05 (inactive). Also, the slope in test [6] was 0.00398 (inactive).

The values above are taken from PubChem BioAssay.
